Assay outcomes (PubChem BioAssay)
NPC1 promoter act = NPC1 promoter activation; 320,000 tested, 2.4% active; Huh7 NPC1 promoter luciferase reporter, 24 h; Potency, µM (titrated, usually from 9.22 µM), hits mostly activators; AID 485313; also: nearly all actives have a fitted effect of over 60% in size
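Luminescence from an NPC1 promoter-driven luciferase reporter in stably transfected Huh7 cells was measured after 24 h compound treatment at 37 °C, followed by 10 min ambient incubation with luciferase detection reagent.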
Rab9 promoter act = activators of Rab9 promoter. Potency, µM (top dose mostly 9.22 µM), usual class: activators. 320,000 tested, 2.8% active. AID 485297. Huh7 Rab9 promoter-luciferase reporter, luminescence, 24 h; also: nearly all actives have a fitted effect of over 60% in size
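Using Huh7 cells stably transfected with Rab9 promoter–luciferase, compounds were incubated 24 h at 37 °C, 5% CO2; luciferase luminescence was read 10 min after reagent addition.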
ELG1 DNA repair = inhibitors of ELG1-dependent DNA repair in HEK293T cells | HEK293T ELG1-luciferase reporter, luminescence, 16 h; DNA damage induced by 5-fluorouridine | Potency, µM (titrated, usually from 46.1 µM), most hits filed as inhibitors | 330,000 tested, 2.3% active | AID 504467; also: nearly all actives have a fitted effect of over 55% in size
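In this reporter screen, reduction of luminescence relative to DMSO vehicle indicated activity. Compounds and 5-fluorouridine were added together to 2,000 cells per well, incubated for 16 hr at 37 °C, then developed with ONE-Glo.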
FLuc counter = firefly luciferase modulation, counter-screen for miR-21 project | P08659 | purified FLuc, Km substrates, luminescence inhibition | Potency, µM (titrated, usually from 57.5 µM), hits mostly inhibitors | 360,000 tested, 6.9% active; also: nearly all actives have a fitted effect of over 55% in size
Target sequence (P08659 whole entry, looked up): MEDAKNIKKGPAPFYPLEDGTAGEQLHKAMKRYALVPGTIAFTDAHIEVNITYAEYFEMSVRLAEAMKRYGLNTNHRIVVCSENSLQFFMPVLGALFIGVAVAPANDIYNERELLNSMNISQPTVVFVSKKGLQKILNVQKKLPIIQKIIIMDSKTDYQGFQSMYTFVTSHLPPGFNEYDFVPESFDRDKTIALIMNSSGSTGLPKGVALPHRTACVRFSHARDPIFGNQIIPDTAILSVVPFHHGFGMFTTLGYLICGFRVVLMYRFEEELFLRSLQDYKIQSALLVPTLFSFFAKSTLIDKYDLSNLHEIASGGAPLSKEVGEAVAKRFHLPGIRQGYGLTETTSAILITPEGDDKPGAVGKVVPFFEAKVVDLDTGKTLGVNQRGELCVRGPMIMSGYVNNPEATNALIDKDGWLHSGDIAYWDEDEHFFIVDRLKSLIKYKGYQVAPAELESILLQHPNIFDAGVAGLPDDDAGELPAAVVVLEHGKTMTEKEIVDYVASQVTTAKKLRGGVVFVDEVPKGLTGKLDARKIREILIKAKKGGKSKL
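Purified P. pyralis luciferase (10nM final) with 10uM D-luciferin and 10uM ATP (Km levels) in 50mM Tris acetate pH 7.5, 10mM Mg acetate, 0.01% Tween-20, 0.05% BSA; qHTS 6-point titration, ~60 µM downward; luminescence read.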
SMN2 splice enh = SMN2 splice variant enhancement | HEK293 SMN2-luciferase splicing reporter, luminescence, 30-36 h | Potency, µM (highest dose often 46.1 µM), most hits filed as activators | 210,000 tested, 2.8% active; also: nearly all actives have a fitted effect of over 55% in size
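qHTS luciferase splicing reporter: luminescence rises when SMN2 exon 7 is included in transfected HEK293 cells. Compound exposure lasted 30-36 h at 37C, with 4.5 mM final sodium butyrate as control, followed by a ONE-Glo read.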
ELG1 genotox = genotoxicity induction in ELG1-luciferase HEK293T cells | HEK293T ELG1-luciferase reporter, luminescence, 16 h | Potency, µM (top dose mostly 46 µM), usual class: activators | 330,000 tested, 1.3% active | AID 504466; also: nearly all actives have a fitted effect of over 60% in size
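After overnight (16 hr) compound treatment at 37 °C, ELG1-luciferase HEK293T cells were lysed with ONE-Glo; luminescence quantified 30 min later at room temperature.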
ELG1 FLuc counter = luciferase inhibition in cell-free luciferin readout for ELG1 hits; shares compounds with ELG1 DNA repair; cell-free firefly luciferase luminescence counter-screen, ViewLux; Potency, µM (series often up to 46.1 µM), actives largely listed as inhibitors; 350 tested, 3% active
ELG1-Luc inh = confirmation of human ELG1-dependent DNA repair inhibitors | 670 tested, 68% active | Potency, µM (top dose mostly 46.1 µM), hits mostly inhibitors | AID 624248 | shares compounds with ELG1 DNA repair | HEK293T ELG1-luciferase levels, luminescence; cells co-treated with 5-fluorouridine; also: nearly all actives have a fitted effect of over 55% in size
ELG1 MMS Luc = MMS-stimulated human ELG1 repair inhibition, confirmed; shares compounds with ELG1 DNA repair; HEK293T luciferase-tagged ELG1 level, MMS stimulated; Potency, µM (highest dose often 46.1 µM), most hits filed as inhibitors; 670 tested, 53% active; also: nearly all actives have a fitted effect of over 60% in size
ELG1 5FU viab = confirmation of ELG1 repair inhibitors: viability with 5FU; shares compounds with ELG1 DNA repair; cell viability with 5-FU, ELG1-dependent repair; Potency, µM (titrated, usually from 46.1 µM), most hits filed as cytotoxic; 670 tested, under 10 active; AID 624250;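 also: ELG1-luc HEK293T cells cotreated with 5-fluorouridine at 10 µM final; viability measured 16 h after compound addition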
ELG1 MMS cell = confirmation of ELG1 repair inhibitors: viability with MMS; 670 tested, 33% active; Potency, µM (doses to about 46.1 µM), actives largely listed as cytotoxic; Cell viability with MMS, ELG1-dependent DNA repair; shares compounds with ELG1 DNA repair; AID 624251;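 also: ELG1-luc HEK293T cells co-treated with 10 µM MMS; viability read 16 h after compound addition; nearly all actives have a fitted effect of over 60% in size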
ELG1 unstim viab = counter-screen for ELG1 repair inhibitors: unstimulated cell viability. shares compounds with ELG1 DNA repair. cell viability counter-screen, unstimulated, luminescence. Potency, µM (top dose mostly 45.9 µM), actives largely listed as cytotoxic. 900 tested, 8% active. AID 624252;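 also: compound exposure lasted 16 hours before reading; nearly all actives have a fitted effect of over 55% in size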
FLuc enzyme = inhibits purified firefly luciferase, counter-screen for ELG1 hits; shares compounds with ELG1 DNA repair; purified firefly luciferase, luminescence counter-screen; Potency, µM (top dose mostly 57.5 µM), actives largely listed as inhibitors; 350 tested, 10% active; AID 624253
A number is an active result; [ ] = remark or other dose. This is a sample that favours compounds with a hit; in the whole collection about 9.2% have one here. Calls follow the shape of the dose curve; as a rule, active = well fitted curve in the direction sought with a large enough effect; inconclusive = small, poorly fitted or top-dose-only effect, or another doubt; inactive = no such curve, though single readings can be large; an effect the other way counts as inactive or inconclusive.

Results for O=C1NC[C@H](c2ccccc2)OC(=O)[C@H](Cc2ccc(F)cc2)CC/C=C/C[C@H]1CC(=O)N(CCO)Cc1ccccc1 ?
ELG1 DNA repair: 2.9µM; ELG1 genotox: inactive; ELG1-Luc inh: 11µM; ELG1 MMS Luc: 13µM; ELG1 5FU viab: inconclusive; ELG1 MMS cell: inconclusive; ELG1 unstim viab: inactive

Results for COc1cc(/C=C(\C#N)c2nc3ccccc3n2C)cc(OC)c1O ?
NPC1 promoter act: inactive; Rab9 promoter act: inactive; ELG1 DNA repair: inconclusive; FLuc counter: inconclusive; SMN2 splice enh: inactive; ELG1 genotox: inactive

What do the screens show for `CCCCn1c(SCC(=O)Nc2nnc(CC)s2)nc2c1c(=O)n(C)c(=O)n2C`?
NPC1 promoter act: inactive; Rab9 promoter act: inactive; ELG1 DNA repair: 2.5µM; FLuc counter: inactive; SMN2 splice enh: inactive; ELG1 genotox: inactive; ELG1-Luc inh: inconclusive; ELG1 MMS Luc: inactive; ELG1 5FU viab: inactive; ELG1 MMS cell: inconclusive; ELG1 unstim viab: inconclusive

What do the screens show for `C[C@@H](C(=O)Nc1ccc2c(c1)OCO2)n1c(=O)[nH]c2ccccc2c1=O`?
NPC1 promoter act: inactive; Rab9 promoter act: inactive; ELG1 DNA repair: inactive; FLuc counter: inactive; ELG1 genotox: inactive

Results for CCn1c(=O)n(CC)c2cc(S(=O)(=O)N3CCC(c4ccccc4)CC3)ccc21 ?
NPC1 promoter act: inactive; Rab9 promoter act: inactive; ELG1 DNA repair: inconclusive; FLuc counter: inactive; ELG1 genotox: inactive; ELG1 FLuc counter: inactive; ELG1 unstim viab: inconclusive; FLuc enzyme: inactive

How did Cc1sc2ncnc(NC3CCN(Cc4ccccc4)CC3)c2c1C do in these assays?
NPC1 promoter act: inactive; Rab9 promoter act: inactive; ELG1 DNA repair: 2.1µM; FLuc counter: inactive; SMN2 splice enh: inactive; ELG1 genotox: inactive; ELG1-Luc inh: inconclusive; ELG1 MMS Luc: 1.3µM; ELG1 5FU viab: inactive; ELG1 MMS cell: 1.6µM; ELG1 unstim viab: inconclusive

What do the screens show for `COc1cccc(/C=N/NC(=O)C[n+]2ccccc2)c1O`?
NPC1 promoter act: inactive; Rab9 promoter act: inactive; ELG1 DNA repair: inconclusive; FLuc counter: inconclusive; SMN2 splice enh: inactive; ELG1 genotox: inactive

How did COc1cc(/C=C2\SC(=Nc3ccc(O)cc3)NC2=O)cc(OC)c1O do in these assays?
NPC1 promoter act: inactive; Rab9 promoter act: inactive; ELG1 DNA repair: inactive; FLuc counter: inactive; ELG1 genotox: inconclusive

What do the screens show for `Cc1sc(NC(=O)c2ccco2)c(C(c2cccnc2)N2CCN(c3ccc(F)cc3)CC2)c1C` (configuration not stated)?
NPC1 promoter act: inactive; Rab9 promoter act: inactive; ELG1 DNA repair: inactive; FLuc counter: inactive; SMN2 splice enh: inactive; ELG1 genotox: 0.52µM; ELG1 FLuc counter: inactive; ELG1 unstim viab: inactive; FLuc enzyme: inactive

What do the screens show for `OCC1OC(n2cnc3c(=S)nc[nH]c32)C(O)C1O` (configuration not stated)?
SMN2 splice enh: inactive; ELG1 FLuc counter: inactive; ELG1-Luc inh: inconclusive; ELG1 MMS Luc: inconclusive; ELG1 5FU viab: inconclusive; ELG1 MMS cell: inconclusive; ELG1 unstim viab: 6.3µM; FLuc enzyme: inactive

How did COc1ccc(C(=O)c2ccc(Br)cc2)cc1 do in these assays?
NPC1 promoter act: inactive; Rab9 promoter act: inconclusive; ELG1 DNA repair: 1.16µM; FLuc counter: inactive; SMN2 splice enh: inactive; ELG1 genotox: inactive; ELG1-Luc inh: inactive; ELG1 MMS Luc: inactive; ELG1 5FU viab: inactive; ELG1 MMS cell: inactive; ELG1 unstim viab: inactive

Results for COc1cccc(-c2cc(C(=O)Nc3ccc(OC)cc3OC)no2)c1 ?
FLuc counter: inconclusive; SMN2 splice enh: inactive

How did O=c1c2ccccc2nc(COc2ccccc2)n1/N=C/c1c[nH]c2ccccc12 do in these assays?
NPC1 promoter act: inactive; Rab9 promoter act: inactive; ELG1 DNA repair: 2.3µM; FLuc counter: inactive; SMN2 splice enh: inactive; ELG1 genotox: inactive; ELG1-Luc inh: 6.3µM; ELG1 MMS Luc: inactive; ELG1 5FU viab: inconclusive; ELG1 MMS cell: inactive; ELG1 unstim viab: inconclusive

Results for N#Cc1cc2cc3c(cc2nc1SCC(=O)N1CCOCC1)OCCO3 ?
NPC1 promoter act: inconclusive; Rab9 promoter act: inconclusive; ELG1 DNA repair: inconclusive; FLuc counter: inactive; ELG1 genotox: inconclusive; ELG1 FLuc counter: inactive; ELG1 unstim viab: inconclusive; FLuc enzyme: inconclusive

How did CC(C)(C)C(=O)Nc1ccc(S(=O)(=O)N2CCC(c3nc4ccccc4[nH]3)CC2)cc1 do in these assays?
NPC1 promoter act: inactive; Rab9 promoter act: inactive; ELG1 DNA repair: 3.7µM; FLuc counter: inactive; ELG1 genotox: inactive; ELG1-Luc inh: 2.5µM; ELG1 MMS Luc: inactive; ELG1 5FU viab: inconclusive; ELG1 MMS cell: inactive; ELG1 unstim viab: inactive

Results for O=C(Nc1ccnn1C1CCN(CC(O)CO)CC1)C1CCCC1 (configuration not stated) ?
NPC1 promoter act: inactive; Rab9 promoter act: inactive; ELG1 DNA repair: inactive; FLuc counter: inactive; ELG1 genotox: inactive

How did COC(=O)N/N=C/c1c[nH]c2ccccc12 do in these assays?
NPC1 promoter act: inactive; Rab9 promoter act: inactive; ELG1 DNA repair: inactive; FLuc counter: inactive; SMN2 splice enh: inactive; ELG1 genotox: inactive

What do the screens show for `CC1CN(C(=O)COC(=O)COc2ccc(C#N)cc2)CC(C)O1` (configuration not stated)?
NPC1 promoter act: inactive; Rab9 promoter act: inactive; ELG1 DNA repair: inactive; FLuc counter: inactive; ELG1 genotox: inactive

Results for COc1ccc(C)cc1NC(=O)CNC(=O)[C@@H]1Cc2ccccc2CN1 ?
NPC1 promoter act: inactive; Rab9 promoter act: inactive; ELG1 DNA repair: inactive; FLuc counter: inactive; ELG1 genotox: inactive

How did CSc1ccc(C(=O)c2[nH]c(=O)[nH]c2C)cc1 do in these assays?
NPC1 promoter act: inactive; Rab9 promoter act: inactive; ELG1 DNA repair: inconclusive; FLuc counter: inactive; SMN2 splice enh: inactive; ELG1 genotox: inconclusive; ELG1 FLuc counter: inactive; ELG1 unstim viab: inconclusive; FLuc enzyme: inconclusive
